Reference: PubChem BioAssay AID602163 (The Scripps Research Institute Molecular Screening Center, 2012)
Hit rate of the full screen: of about 360,000 compounds, about 1,100 (0.31%) were called active. This is one part of a sample in which actives are shown more often than they occur. A number with no mark means an inactive call. Cut-off read from the data, not from the text of the source: active = activation above about 7.5%; inactive = the rest.

The compounds below were run on Methionine sulfoxide reductase A (Bos taurus) (assay: activation of methionine sulfoxide reductase A – biochemical, absorbance, bovine, HTS, primary screen (AID 602163;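 note: 0% = vehicle and 100% = reference activator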)). Settings: purified bovine MsrA, absorbance read-out; at 10.6 µM; active compounds read high.
`CCN(C(=O)Cc1nc(N)n[nH]1)C1(C(=O)Nc2ccccc2)CCCCC1` showed an activation of -1.75%. With `NC1=CC(=O)C(=O)c2cccnc21` the activation was 15.2% (active). In the case of `CCOc1ccc(CCNC(=O)COC(=O)C2CCN(S(=O)(=O)c3ccccc3)CC2)cc1OCC`, the activation is reported as -3.79%. With `CC(=O)C1=C(O)C(=O)N(c2ccc(Br)cc2)C1c1ccc([N+](=O)[O-])cc1` (centres undefined) the activation was -4.41%. Compound `CCCc1c(C)nc2c(Br)cccc2c1Cl` has an activation of -2.47%. Work on `COc1ccc(C2C(C(C)=O)=C(O)C(=O)N2c2nccs2)cc1` (centres undefined) yielded an activation of -4.03%. `C=C(C)C1CC=C(C)/C(=N\NC(=O)CNc2ccccc2OC)C1` (centres undefined) gave an activation of -4.34%. Compound `O=C(NC1CCN(C(=S)Nc2ccc(Cl)cc2)CC1)C1CCCCC1` has an activation of -9.13%. `CN1C(=O)c2ccccc2C(C(=O)NCCCN2CCCC2)C1c1c[nH]c2ccccc12` (centres undefined) gave an activation of -1.12%. `CN1CCN(c2ccc(CNS(=O)(=O)c3cccc(F)c3)cc2)CC1` was tested, and the activation was -2.8%. Work on `CC(C)NC(=S)NN=C1CCCCCCCCCCC1` yielded an activation of -2.24%. For `O=C1C(Sc2cccc(F)c2)=C[C@@]2(O)CC[C@@H](O)[C@]1(Sc1cccc(F)c1)[C@H]2O`, the activation was 11.4% (active). With `O=C(NC1CCCC1)C1c2ccccc2OCC(=O)N1Cc1ccccc1` (centres undefined) the activation was -2.39%. `Cc1nccn1CCCNC(=O)CC1C(=O)NCCN1Cc1ccc(Cl)c(F)c1` (centres undefined) showed an activation of -5.91%. Work on `Cn1nnnc1SCC(=O)Nc1cccc(S(=O)(=O)N2CCCCC2)c1` yielded an activation of -4.48%. `COc1ccc(C(CNC(=O)CSc2ccccc2)N2CCOCC2)cc1` (centres undefined) was tested, and the activation was -2.38%. `O=C(Cc1ccc(F)cc1)NC1CCCC1` was tested, and the activation was -5.09%. In the case of `O=C(O)Cc1ccc(NC(=O)C2CCCCC2C(=O)O)cc1` (centres undefined), the activation is reported as 8.45% (active). `COc1cccc(CNCCc2c[nH]c3ccccc23)c1OCc1ccccc1F` was tested, and the activation was 7.97% (active). Compound `Cc1[nH]c(C)c(S(=O)(=O)N2CCN(c3cccc(C(F)(F)F)c3)CC2)c1C(=O)N1CCCC1` has an activation of -2.75%. `CN1CCN(Cc2c(C(=O)N3CCc4ccccc4C3)nc3ccc(Cl)cn23)CC1` showed an activation of -13%. `Cc1cccc(NC(=O)Cn2c(=O)n(Cc3ccccc3)c(=O)c3c(C)c(C)sc32)c1` gave an activation of -2.33%. With `CCOc1cccc(-n2nnnc2-c2ccc(OC)cc2)c1` the activation was 15.8% (active). `CC1=NNC(=O)C1CCC(=O)N/N=C\c1cccc(Cl)c1` (centres undefined) gave an activation of -5.62%. `COc1ccccc1C(=O)Nc1ccc(OCC(=O)N2CCCCC2)cc1` was tested, and the activation was -2.88%. With `NC(N)=Nc1nc2ccc(Br)cc2c(=O)[nH]1` the activation was -1.23%. In the case of `Cn1sc(NC(=O)c2ccccc2)nc1=O`, the activation is reported as 14.9% (active). For `CCOc1ccccc1OCCCNCc1ccccc1`, the activation was 8.23% (active). With `CCN(/N=C/c1ccc(N(C)C)cc1)c1nc2ccccc2[nH]1` the activation was -3.63%. Compound `COC(=O)C1[C@H]2SC(C)(C)C(C(=O)OC)N2C(=O)N1Cc1nc2ccccc2s1` (some centres undefined) has an activation of -2.77%. `CC1=NNC(=O)C1CCC(=O)N/N=C\c1ccc(Cl)c(Cl)c1` (centres undefined) gave an activation of -2.03%. With `CSc1ccc(Cl)c(C(=O)OCC(=O)N2CC(C)OC(C)C2)c1` (centres undefined) the activation was 1.67%. `COc1ccc(Cl)cc1NS(=O)(=O)c1cccc(C(=O)NCC2CCCO2)c1` (centres undefined) was tested, and the activation was 8.29% (active). Work on `O=C(O)C1OC(C(=O)O)C2C1C(F)(F)C2(F)F` (centres undefined) yielded an activation of 0.7%. `Cc1ccc(S(=O)(=O)N(CC(=O)NN=C2CCN(C)CC2)c2ccc(F)cc2)cc1` gave an activation of -2.23%. With `O=C(NCCCN1CCOCC1)c1cnn2c(-c3ccccc3)cc(-c3ccccc3)nc12` the activation was 0.61%. In the case of `FC(F)(F)C1CCCN(c2nsc3ccccc23)C1` (centres undefined), the activation is reported as 13% (active). Work on `Oc1cc(O)c2c(c1)OC(c1ccc(O)c(O)c1)C(O)C2` (centres undefined) yielded an activation of -3.17%. `CCOC(=O)c1cc(-c2ccccc2C)n(Cc2cc(C)no2)n1` gave an activation of -2.88%. `COc1ccc(C2=NN(C(=O)CSc3nc(=O)n4ccc(C)cc4n3)C(c3ccc(C)cc3)C2)cc1` (centres undefined) showed an activation of -4.23%. `CCOC(=O)c1cc(-c2sc(NC(=O)c3ccccc3)nc2C)n(CCO)n1` was tested, and the activation was -3.15%. `CC(C)COC(=O)n1c(=O)oc2ccc(S(=O)(=O)N3CCCCC3)cc21` showed an activation of -0.43%. For `N=c1c2c3c(sc2ncn1CCCN1CCOCC1)CCCCC3`, the activation was -6.06%. For `NC(=O)c1cc(-c2cccnc2)nc2ccc(Br)cc12`, the activation was -2.46%. `C[C@H](NC(=O)c1ccccc1Cl)C(=O)OCC(=O)N1CCN(c2ccccc2)CC1` gave an activation of 1.01%. `COC(=O)c1c(C)cc(O)c(C)c1O` showed an activation of 3.54%. `C=CCN1C(=O)C2(OCCCO2)c2cccc(Cl)c21` was tested, and the activation was -1.83%. `O=C(NCc1ccccc1)C1c2ccccc2OCC(=O)N1CCCN1CCOCC1` (centres undefined) was tested, and the activation was -2.2%. With `COc1ccc(S(=O)(=O)N(C)C)cc1NC(=O)COC(=O)c1n[nH]c2ccccc12` the activation was -0.9%. Work on `CC(C)c1ccc(Nc2ncccc2C#N)cc1` yielded an activation of -0.47%. For `CC(C)C[C@H]1CNC(=O)C(=O)N1C[C@@H]1CCCN1C[C@H](Cc1ccccc1)N1C[C@H](CC(C)C)N(CC2CCCCCC2)C(=O)C1=O`, the activation was -1.34%. `COc1ccc(C(=O)OCC(=O)c2ccc(Cl)s2)c(OC)c1OC` gave an activation of -1.71%. For `CSC1=NCCN1C(=O)Cc1cccc2ccccc12`, the activation was -1.62%. In the case of `C/C(Cc1ccccc1)=N\NC(=O)CNC(=O)c1ccc2c(c1)OCCO2`, the activation is reported as -1.01%. In the case of `CC1=NNC(=O)C1CCC(=O)N/N=C(\C)c1ccc(Cl)cc1` (centres undefined), the activation is reported as 19.6% (active). Work on `Nc1c(NCCc2ccccc2)c2ccccc2oc1=O` yielded an activation of -3.29%. Work on `CC1CCC2CCCCC2N1C(=O)c1cc([N+](=O)[O-])cc([N+](=O)[O-])c1` (centres undefined) yielded an activation of -1.47%. Compound `Cc1ccc(NC(=O)C2CC2c2ccccc2)cc1` (centres undefined) has an activation of 1.6%. With `COc1ccc(N2CCN(S(=O)(=O)c3cc4c5c(c3)C(C)C(=O)N5CCC4)CC2)cc1` (centres undefined) the activation was 0.45%.
